Measured potencies and affinities stand elsewhere.
These molecules were tested on Klebsiella pneumoniae. Conditions: Concentration 20 uM; ASSAY_TEST Inhibition of Bacterial Growth; detection method Absorption (OD600); MEDIA CAMHB; plate type 384well; NBS; CORNING #3640; time 18 hr.
For `CCN(CC)C(=O)N1CCN(C)CC1` [DIETHYLCARBAMAZINE], the Inhibition was 16.19%.
In the case of `c1ccc(-c2cc(N3CCCCC3)c3ccccc3n2)nc1`, the Inhibition is reported as 14.97%.
Molecule `Cc1nnc(NC(=O)c2cn(-c3ccccc3)nc2-c2ccccc2C)o1` has an Inhibition of 13%.
`COc1ccc(C2=NN(C3CCCCCC3)C(=O)C2(C)C)cc1OCCCCOc1ccc(-c2nn[nH]n2)cc1` showed an Inhibition of 0.76%.
For `CCOc1ccc(-c2nc(CNCCc3ccc(F)cc3)cs2)cc1`, the Inhibition was 12.06%.
Work on `COCC(C)NC(=O)CSc1ncnc2sc(-c3ccccc3)cc12` (stereo unspecified) yielded an Inhibition of 18.05%.
`Cc1ccccc1CN1CCC(O)(c2ccc(Cl)c(C(F)(F)F)c2)CC1` gave an Inhibition of 11.69%.
`Cc1ccc(C(=O)Nc2ccc(S(=O)(=O)O)c3cc(S(=O)(=O)O)cc(S(=O)(=O)O)c23)cc1NC(=O)c1cccc(NC(=O)Nc2cccc(C(=O)Nc3cc(C(=O)Nc4ccc(S(=O)(=O)O)c5cc(S(=O)(=O)O)cc(S(=O)(=O)O)c45)ccc3C)c2)c1` [SURAMIN] gave an Inhibition of 17.11%.
`CCOc1ccc(-c2nc(NC(=O)CS(=O)(=O)c3ccccc3)sc2C)cc1` gave an Inhibition of 8.83%.
`CC1=Nc2ccc(Cl)cc2C(O)(c2ccc(C)cc2)N1CCN1CCCCC1` (stereo unspecified) gave an Inhibition of 18.59%.
Work on `Cc1ccc(S(=O)(=O)Nc2ccc(CN3CCN(C(=O)c4cccc(C#N)c4)CC3)cc2)cc1` yielded an Inhibition of 10.93%.
`COc1cc(CN2CCC3(C=Cc4ccccc43)CC2)cc2c1OCO2` was tested, and the Inhibition was -1.15%.
`Cc1ccc2cc(C3NC(=O)c4ccccc4N3)c(Cl)nc2c1` (stereo unspecified) was tested, and the Inhibition was 19.35%.
Molecule `CC(C)/N=c1\cc2n(-c3ccc(Cl)cc3)c3ccccc3nc-2cc1Nc1ccc(Cl)cc1` [CLOFAZIMINE] has an Inhibition of 13.39%.
`CS(=O)(=O)c1ccccc1C(=O)N(Cc1ccccc1)c1ccccc1` was tested, and the Inhibition was 9.63%.
Molecule `Nc1nc(N)c2c3c(sc2n1)CN(Cc1ccccc1)CC3` has an Inhibition of 10.27%.
`Cl.c1ccc(C[C@@H]2CN(c3nccc(Oc4ccc(-n5ccnc5)cc4)n3)CCN2)cc1` was tested, and the Inhibition was 13.63%.
For `CC1CCCCN1C(=O)NCCc1coc(-c2ccc(F)cc2)n1` (stereo unspecified), the Inhibition was 15.76%.
For `COc1cccc(OC)c1C(=O)Nc1ccc(Cl)c(-c2nc3ccccc3s2)c1`, the Inhibition was 2.41%.
In the case of `O=C(OCc1ccccc1)N1CCC(c2cc(-c3ccncc3)c(-c3ccc(F)cc3)[nH]2)CC1`, the Inhibition is reported as 6.24%.
Molecule `CC(=O)N(CCN(C(=O)c1ccc(F)cc1)c1ccccc1)c1ccccc1` has an Inhibition of 8.37%.
With `CCN(CC)S(=O)(=O)c1ccc(Cl)c(C(=O)Nc2ccc3nc(C)sc3c2)c1` the Inhibition was 4.43%.
For `COc1cccc(NC(=O)c2c(NC(=O)c3cccnc3)sc3c2CCC3)c1`, the Inhibition was 13.46%.
With `COc1ccc(C2CC(c3cccs3)=NN2C(=O)c2ccco2)cc1OC` (stereo unspecified) the Inhibition was 20.7%.
Molecule `COc1ccc(Cn2cnc3c(-c4ccco4)nc(Cl)nc32)cc1` has an Inhibition of 18.21%.
For `Cc1ccc(NC(=O)c2nc[nH]c2C(=O)Nc2nc3ccccc3[nH]2)c(C)c1`, the Inhibition was 13.9%.
With `c1ccc(-c2[nH]c3ccccc3c2C(c2ccccn2)N2CCCC2)cc1` (stereo unspecified) the Inhibition was 11.72%.
`O=C(C1CCN(c2nnnn2-c2ccccc2)CC1)N1CCc2ccccc2C1` was tested, and the Inhibition was 12.73%.
Work on `COc1ccc2nc(C)cc(OCC(=O)NCc3ccccc3)c2c1` yielded an Inhibition of 19.56%.
`N#Cc1nc(-c2ccccc2F)oc1NCCc1ccccc1` showed an Inhibition of 12.11%.
`COc1ccc(OC(C)C(=O)Nc2ccc(Cl)cc2C)cc1` (stereo unspecified) showed an Inhibition of 4.92%.
For `O=C(C1CCN(c2nnc(-n3cccc3)s2)CC1)N1CCC(Cc2ccccc2)CC1`, the Inhibition was 11.79%.
`Cl.O=C(Nc1ccc(N2CCNCC2)nc1)c1oc(-c2ccccc2)nc1C(F)(F)F` showed an Inhibition of 2.54%.
For `CCOc1ccccc1NC(C)C(=O)Nc1cc(C(F)(F)F)ccc1N1CCOCC1` (stereo unspecified), the Inhibition was 14.66%.
`Nc1ncnc2c1ncn2C[C@@H](O)[C@@H](O)C(=O)O` [ERITADENINE] gave an Inhibition of 17.23%.
`c1coc(CNc2nc(N3CCCCC3)nc3ccccc23)c1` gave an Inhibition of 7.9%.

Reference: ChEMBL document CHEMBL4513149, “CO-ADD screening of MMV (CH) - MMV compounds” (2021)
